Our source for the PBM binding z-score values is the supplement of paper PMC6555819.

This test has as its system LXRb:RXRa (NR concentration 270 nM, RXRa partner concentration 90 nM). As to the kind of experiment: PBM binding z-score (relative to random genomic background probes); higher = stronger binding; sequences stand for … in GC…GCGATTGACAGCGTAGAATGAAGG
Put shortly:
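Ligand-free nuclear receptor dimers were bound for 1 h to custom Agilent 4×180K protein-binding microarrays. Detection used antibodies against each partner (one per run). Binding z-scores rest on regression-normalized fluorescence, with random background probes as the reference.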
CCTAGCAGGCCAATCTGGGTGACTCAAGGCTTGA had a PBM binding z-score of -0.476.
The same measure for CGAACTAGGTCAGAACTGGACAGTGAAGGATGAT: 0.262.
As to GGAACGAGGGCATTCGAGTTGATGGCATGGCGAT, the PBM binding z-score was -0.299.
Under TCAGACAGGTGAAGGTAACTCCGGTACGCAGTCG stands 0.966.
The same measure for CGTCCCAGGTCAATGCTAGGTCAGTGAAAGCATT: 3.02; for TCATATAGGTAAACAGGTGGAAGTCCGTAAGTTA: 0.692; for CCAGACAGGTGAAAGGTAACCCAGTCTGGTACGC: 0.445.
The same measure for CTACCAAGCTGAACAAGGTCGTTGATTACTATTC: 1.31.
On to GGAACGAGGGCGTTCGAGTTGATAGCATGGCGAT, for which the PBM binding z-score is -0.656.
Consider CAGCCTAGGTCTGGGCCAGTATAGGAGGAACGTT, for which the PBM binding z-score was -1.05.
Take GGAGACAGGTGAAACGCAGGTAACTCAGGGTGGC: the PBM binding z-score was -0.0924.
In turn, TAGCCTAGGTCATGGGCCGGTATACCACGCGAAC yielded a PBM binding z-score of 2.72.
Under CAAACTCGGTCACAGAGGTCAAAGTCCGTGCGTA stands 5.29; under CCTACTGCGCCACGAAAGGTCATTGATTCAGTGA, 4.54; under GCGTACGGGTCAAAGGTTATAGCATGAATAGAAT, 5.7.
Under CCATACGGGTCACGAGGTTATAGCACGACGAGCG stands 3.79.
The same measure for TCATATAGGTAAATGCTAGGTGAAATTCCGATCT: 0.729; for CGAACGAGGGGATGAGTTGATAGCAAATGCCGAT: -0.0303.
Regarding GCATATAGGTGATACAAGGTGAAAGTCCGATTGT, the PBM binding z-score turned out to be 0.234.
The same measure for CCGACTGCGGCAAAGGTTACCATACTCAGTACGA: 1.73.
ACTATTAGTTGTGACGAGGGCAACCGATAGGTTG registered a PBM binding z-score of -0.0591.
In turn, TCGAGTAGGTTACCAATGGGGCATTCCGCTTTCT yielded a PBM binding z-score of 0.838.
Under CGAACTAGGTCCTCCAGGACAGTGAATACATTGA stands -0.492.
For the sequence TCAAGTAGGTTACCAATGGGGCATTCAGCTTTCT, the PBM binding z-score turned out to be 1.17.
The sequence GCTGTTAGGTCAACTGATGGTCAGCTAAAGCTCG registered a PBM binding z-score of 2.5.
With TCATATAGGTAAACAGGTGCAAGTCCGTAAGTTA, the PBM binding z-score was 1.02.
For the sequence TCTTGTAGATCAATAGAGGATAAGAAAGTGCGCT, the PBM binding z-score was -0.13.
Under TTACCAGGGTGAAGGTCGTTGATCCCTCTGTAGA stands 1.44; under GCTAGCAGGCCATTTTGGTCACTCAATGACGGGC, -0.967.
The same measure for CGTCCAAGGTCAATGCTAGGTCAGTGTAAGCATT: 4.11.
Under TATACAGCGTCAAAGGCCAGAGTACGAATGTCGA stands -0.616; under ATCTCGAGGTAAAGTTCAGTGAAAGATCGATAGA, 1.29.
Sequence CATACAGGGTCAGCTAGGCCAGTGTAGGGACGGC displayed a PBM binding z-score of 1.81.
ATATGTAGGTTATCGCGTCATTCAGTTTGCGCAT displayed a PBM binding z-score of 1.1.
CCGACTGGGGTAAAGGTTACCATACTCAGTACGA: the PBM binding z-score was 2.11.
Under TAGCCTAGGTCATGCGGGCCAGGATAGTGTCGGC stands 1.4; under CCTAGTAGGTCAAGGTCACACACGCTATAGGTAC, 4.64.
Under TCGAGTAGGTTACCATTGGGGCATTCAGCTTTCT stands 0.964.
Sequence TTACCAAGGTGGGCTGAGGTCGTTGATCCAACTC showed a PBM binding z-score of 0.938.
AGAATGACGTTATACGTAGATCAGGGAAGAAAGT came in with a PBM binding z-score of -0.753.
